Results taken from PubChem BioAssay AID720707 (National Center for Advancing Translational Sciences (NCATS), 2013).
Among all 360,000 compounds or so, about 270 (0.075%) were called active. The call rests on the fitted dose curve; in most records, active means well fitted activation curve with a large enough effect; inconclusive means small, poorly fitted or top-dose-only effect; inactive means no such curve, though single readings can be large or run the other way. What follows is part of a selection rich in actives, with near analogues and random picks from the rest.
Further: nearly all actives have a fitted effect of over 60% in size.
Potency means the concentration at half of the fitted maximal effect.

The molecules below were run against Rap guanine nucleotide exchange factor 3 (Homo sapiens) (UniProt O95398) (assay: qHTS for Agonist of cAMP-regulated guanine nucleotide exchange factor 3 (EPAC1): primary screen). Conditions: biochemical assay; series mostly up to 154 µM; activation: at the top concentration.
Sequence of Rap guanine nucleotide exchange factor 3 (Homo sapiens) (O95398 whole entry, looked up): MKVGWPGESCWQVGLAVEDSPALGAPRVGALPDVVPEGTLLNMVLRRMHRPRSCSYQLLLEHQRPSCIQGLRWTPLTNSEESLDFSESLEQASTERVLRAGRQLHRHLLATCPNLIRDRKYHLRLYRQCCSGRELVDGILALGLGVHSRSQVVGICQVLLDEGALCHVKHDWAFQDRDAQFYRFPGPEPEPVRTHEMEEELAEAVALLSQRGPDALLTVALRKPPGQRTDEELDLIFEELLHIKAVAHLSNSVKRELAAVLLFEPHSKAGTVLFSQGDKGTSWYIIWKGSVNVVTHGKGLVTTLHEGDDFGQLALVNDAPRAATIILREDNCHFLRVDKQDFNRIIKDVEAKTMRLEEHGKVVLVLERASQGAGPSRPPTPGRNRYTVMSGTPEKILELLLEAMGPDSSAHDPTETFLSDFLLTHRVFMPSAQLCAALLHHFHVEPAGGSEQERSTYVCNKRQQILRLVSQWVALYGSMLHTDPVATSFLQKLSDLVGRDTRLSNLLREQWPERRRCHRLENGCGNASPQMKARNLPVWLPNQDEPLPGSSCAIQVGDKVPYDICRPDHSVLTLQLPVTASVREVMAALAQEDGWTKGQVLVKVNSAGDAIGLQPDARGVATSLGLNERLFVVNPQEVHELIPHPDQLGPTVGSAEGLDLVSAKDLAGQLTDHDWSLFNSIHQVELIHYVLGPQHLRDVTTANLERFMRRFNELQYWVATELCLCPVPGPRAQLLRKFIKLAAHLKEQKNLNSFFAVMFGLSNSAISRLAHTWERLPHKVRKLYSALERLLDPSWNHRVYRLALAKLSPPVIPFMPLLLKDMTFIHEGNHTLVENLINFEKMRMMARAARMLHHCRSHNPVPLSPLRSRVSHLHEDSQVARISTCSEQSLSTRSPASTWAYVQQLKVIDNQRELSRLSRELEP
Source text: In multi-cellular eukaryotic organisms, the effects of cAMP are transduced by two ubiquitously-expressed intracellular cAMP receptors, the classic protein kinase A/cAMP-dependent protein kinase (PKA/cAPK) and the more recently discovered exchange protein directly activated by cAMP/cAMP-regulated guanine nucleotide exchange factor (EPAC/cAMP-GEF). Both PKA and EPAC are ubiquitously expressed in all tissues, and an increase in intracellular cAMP levels will lead to the activation of both PKA and EPAC. Therefore, careful dissections of the individual role and relative contribution of EPAC and PKA within the overall cAMP signaling in various model systems are critical for further elucidating the mechanism of cAMP signaling. To date no EPAC-specific antagonists and agonist, as well as isoform-specific agonists have been reported, and developing EPAC-specific pharmacological probes to determine the physiological functions that EPAC play in the overall cAMP-mediated signaling remains a major challenge within the research field. Furthermore, identified regulators of EPAC may lead to new mechanism-based therapeutic strategies specifically targeting the EPAC / cAMP-signaling components as EPAC has been implicated to play important roles in major human pathological conditions such as diabetes, heart disease, and cancer.
This qHTS will be used to screen the Molecular Libraries Small Molecule Repository (MLSMR) as a concentration-titration series using the NCGC unique quantitative screening (qHTS) platform to find activators for EPAC1. In addition, this assay will also be used as a counterscreen for the EPAC2 qHTS. This fluorescent based assay is developed and validated for EPAC1 that measures exchange using EPAC effector Rap1 complex with BODIPY-GDP, a GDP analog with a tethered fluorophores. Activators are identified by monitoring the change in fluorescence signal as the exchanged free BODIPY-GDP has a reduced fluorescence compared to Rap1-bound BODIPY-GDP. Increase in signal (activation) is the desired outcome for the EPAC1 agonist while no activity in this assay is desired for the EPAC2 agonist counterscreen.
[1] de Rooij, J., Zwartkruis, F. J., Verheijen, M. H., Cool, R. H., Nijman, S. M., Wittinghofer, A., and Bos, J.L. (1998) Nature 396, 474-477
NIH Chemical Genomics Center [NCGC]
NIH Molecular Libraries Probe Centers Network [MLPCN]
Assay Submitter (PI): Xiaodong Cheng, The University of Texas Medical Branch
Briefly, three uL of reagents (100 nM EPAC1, 250 nM RAP1B-BODIPY-GDP, 50 uM GDP) were dispensed into a 1536-well Greiner black solid-bottom medium binding assay plate. Controls and test compounds (23 nL) were transferred to the plate via a Kalypsys pin tool equipped with a 1536-pin array. The plates were centrifuged at 1,000 rpm for 15 seconds followed by 5 minute incubation at room temperature. The assay plates were read at 5 minute intervals for 30 minutes in the ViewLux plate reader using 480nm excitation and 540nm emission filters. The results were normalized to the agonist positive control of 6.5 mM cAMP.
`COc1ccc(C(=O)COC(=O)Cn2cnc3c2c(=O)n(C)c(=O)n3C)c(OC)c1` was tested, and the “activation” value was 10.1% (inactive).
`CCC1(c2ccccc2)NC(=O)N(CC(=O)Nc2ccccc2C(=O)NC2CCCC2)C1=O` (centres undefined) was tested, and the “activation” value was 0.865% (inactive).
For `COc1ccc(-n2c(SCC(=O)Nc3ccc4c(c3)OCO4)nnc2C(C)N2CCCCC2)cc1` (centres undefined), the “activation” value was 6.7% (inactive).
For `Cc1ccc(-c2nc(C)sc2CC(=O)OCC(=O)Nc2c(F)cccc2F)cc1`, the “activation” value was 10.9% (inactive).
With `Cc1cc([N+](=O)[O-])nn1CC(=O)Nc1ccc(Cc2ccncc2)cc1` the “activation” value was -0.234% (inactive).
For `O=c1c2ccccc2ccc2ccc(P(=O)(O)O)cc12`, the “activation” value was -18% (inactive).
With `O=C(c1cnn2ccccc12)N1CCc2ccccc21` the “activation” value was -2.29% (inactive).
With `CC(C)(C)n1nnnc1C(c1ccccc1F)N1CCN(C(=O)c2ccco2)CC1` (centres undefined) the “activation” value was 1.91% (inactive).
`CCN(CC(=O)Nc1c(F)cccc1F)C(=O)Cc1cccs1` was tested, and the “activation” value was 9.59% (inactive).
In the case of `CS(=O)(=O)N1CCc2cc(C(=O)Nc3ccccc3Br)ccc21`, the “activation” value is reported as 4.31% (inactive).
With `O=C(CCN1C(=O)c2ccncc2C1=O)Nc1cc(F)ccc1F` the “activation” value was -22% (inactive).
With `Cc1nc(NC(=O)C23CCC(C)(C(=O)O2)C3(C)C)sc1C` (centres undefined) the “activation” value was 4.04% (inactive).
In the case of `COc1cc(Cl)c(C)cc1NC(=O)CSc1nnc(CN2CCCC2)o1`, the “activation” value is reported as -0.0539% (inactive).
In the case of `CCOc1ccc(CC(=O)Nc2ccc(S(=O)(=O)Nc3cc(C)on3)cc2)cc1OCC`, the “activation” value is reported as -2.8% (inactive).
For `CCOC(=O)C1CCN(Cc2ccc(-c3ccccc3)cc2)CC1`, the “activation” value was 12% (inactive).
For `CCN(CC)S(=O)(=O)c1cc([N+](=O)[O-])ccc1NNC(=O)Nc1ccccc1`, the “activation” value was 17% (inactive).
`CCOC(=O)c1ccccc1NC(=O)COC(=O)CCC(=O)N1CCOCC1` was tested, and the “activation” value was 3.89% (inactive).
In the case of `C=CCN1CCN(c2ccncc2S(=O)(=O)N2CCN(C)CC2)CC1`, the “activation” value is reported as 8.73% (inactive).
For `COc1cccc(-c2ccc3c(c2)S(=O)(=O)c2cccc(C(=O)O)c2C3=O)c1OC`, the “activation” value was 9.43% (inactive).
For `COC(=O)C(Cc1c[nH]c2ccccc12)NC(=O)CCNC(=O)c1ccco1` (centres undefined), the “activation” value was -7.71% (inactive).
`CC1CCN(c2ccc3c(c2)S(=O)(=O)c2cc(C(=O)O)ccc2C3=O)CC1` was tested, and the “activation” value was -0.73% (inactive).
`Cc1ccc(CNC(=O)c2cccc3c2C(=O)c2ccc(N4CCC(C)CC4)cc2S3(=O)=O)cc1` was tested, and the Potency was 89.1 µM (active).
In the case of `C(#CCN1CCOCC1)CCCN1CCOCC1`, the “activation” value is reported as -5.58% (inactive).
In the case of `Cc1cc(Cl)ccc1NNC(=O)c1snnc1C`, the “activation” value is reported as -2.36% (inactive).
`CC1(C)CC(=O)c2c(n(S(=O)(=O)c3ccccc3)c3ccc(NS(=O)(=O)c4ccccc4)cc23)C1` was tested, and the “activation” value was 2.81% (inactive).
With `O=C1c2cccnc2C(Nc2ccc(S(=O)(=O)N3CCCCCC3)cc2)N1Cc1ccccc1` (centres undefined) the “activation” value was 9.65% (inactive).
With `O=C(O)C1=C[C@H](c2cccs2)C[C@H](OCCCCO)O1` the “activation” value was 9.46% (inactive).
With `CC(=O)N[C@H]1[C@H]([C@H](O)[C@H](O)CO)OC(C(=O)O)=C[C@@H]1O` the “activation” value was -3.76% (inactive).
In the case of `COc1cccc(N2CC(NC(=O)c3ccc4ccccc4c3)CC2=O)c1` (centres undefined), the “activation” value is reported as -10.4% (inactive).
For `CCC(C)NC(=O)Cn1nc(C(F)(F)F)c2c1CCC2` (centres undefined), the “activation” value was -4.09% (inactive).
With `O=C(NCCc1ccco1)C(=O)NCCC1CCCCN1S(=O)(=O)c1ccccc1` (centres undefined) the “activation” value was 1.6% (inactive).
With `Cc1cc2nc3c(=O)n(Cc4ccccc4)c(=O)[nH]c3nc2cc1N` the Potency was 100 µM (active).
In the case of `CCOc1ccc(NS(=O)(=O)c2ccc(Cl)c(C(=O)N(C)Cc3cccnc3)c2)cc1`, the “activation” value is reported as -9.4% (inactive).
For `Cc1ccsc1-c1nc(CSCC(=O)NCCN2CCCC2)c(C)o1`, the “activation” value was 8.65% (inactive).
`Cc1cccc(CCNS(=O)(=O)c2ccc(S(=O)(=O)NC3CCCC3)cc2)c1` was tested, and the “activation” value was 0.785% (inactive).
In the case of `O=c1ccc2c(-c3ccccc3S(=O)(=O)O)c3ccc(O)c(O)c3oc-2c1O`, the “activation” value is reported as -10.7% (inactive).
With `O=C1CC2(CC(c3ccc(Cl)cc3)=NO2)C(=O)N1c1ccccc1` (centres undefined) the “activation” value was 1.17% (inactive).
In the case of `CN1C(=O)c2cccc3c(N)ccc(c23)C1=O`, the Potency is reported as 126 µM (active).
In the case of `N#CCCCn1c(O)c(N=NC(=O)C(O)c2ccccc2)c2ccccc21` (centres undefined), the “activation” value is reported as 6.57% (inactive).
In the case of `C=CCNC(=O)COC(=O)CNC(=O)c1cc(Cl)cc([N+](=O)[O-])c1`, the “activation” value is reported as 7.93% (inactive).
In the case of `CCOC(=O)c1c(NC(=O)CNC2CCCc3ccccc32)sc(C(N)=O)c1C` (centres undefined), the “activation” value is reported as 3.57% (inactive).
With `CCOC(=O)C(NS(=O)(=O)c1ccc(C)cc1)(C(F)(F)F)P(=O)(OCC(C)C)OCC(C)C` (centres undefined) the “activation” value was -18.9% (inactive).
For `COc1ccccc1NC(=O)CSc1nnc(CNC(=O)c2ccccc2F)o1`, the “activation” value was -8.7% (inactive).
`COc1cc(NS(=O)(=O)c2ccc(N/C=C(\C=O)c3nc4cc(Cl)ccc4o3)cc2)nc(OC)n1` was tested, and the “activation” value was -5.9% (inactive).
In the case of `C[n+]1ccc(/C=C/c2c[nH]c3ccccc23)cc1`, the Potency is reported as 100 µM (active).
With `CCNC(=O)c1cnn(-c2ccccc2)c1-c1ccccc1` the “activation” value was 6.35% (inactive).
In the case of `Cc1ccc([C@H]2C[C@H](O)[C@@H](n3cc(COC(=O)c4ccccc4)nn3)CN2C(=O)C2CCCCC2)cc1`, the “activation” value is reported as -25.7% (inactive).
In the case of `COC(=O)c1c(C)cc(O)c(C)c1O`, the “activation” value is reported as -12.7% (inactive).
With `CS(=O)(=O)/C(C#N)=C/c1cccn1S(=O)(=O)c1ccc([N+](=O)[O-])cc1` the “activation” value was -9.53% (inactive).
`C/C=C/c1ccc(OCC(=O)NNC(=O)CN(C)S(=O)(=O)c2ccc(C)cc2)c(OC)c1` was tested, and the “activation” value was -1.47% (inactive).
`CCc1c(C)sc(NC(=O)OC)c1C(=O)N1CCOCC1` was tested, and the “activation” value was -5.41% (inactive).
`CCc1c(O)nc(SCC(=O)N2CCCCC2)n(-c2ccccc2C)c1=O` was tested, and the “activation” value was 7.38% (inactive).
With `CCOC(=O)c1ccccc1NC(=O)COC(=O)C(Cc1c[nH]c2ccccc12)NC(C)=O` (centres undefined) the Potency was 112 µM (active).
With `N#CCCn1ncc2ccccc21` the “activation” value was 14.3% (inactive).
